A short description of experiment [1]: small molecules captured by biotinylated probe aFSTL3 – biochemical, small-molecule microarray, fluorescence 635/667, stem cell growth factor project, primary screen (AID 1064).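 Further: measures binding of the biotinylated anti-FSTL3 antibody to printed compounds.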 Conditions: higher = more signal.
Experiment [2] can be described thus: binders from COS7 lysate, DM2A8 probe, primary screen, torsin A project, cell lysate, small-molecule microarray, fluorescence 635/667 (AID 1065). Conditions: higher = more signal, COS7 lysate expressing mutant human TOR1A.
Experiment [3] in a line: small molecules captured by biotinylated probe aFGF2 – biochemical, small-molecule microarray, fluorescence 635/667, stem cell growth factor project, primary screen (AID 1067).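 Further: measures binding of biotinylated aFGF2 protein to printed compounds on slides; z-score merges feature fluorescence and signal-to-noise across triplicate slides.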 Conditions: higher = more signal.
Experiment [4] is described as follows: small molecules captured by biotinylated probe aFGF10 – biochemical, small-molecule microarray, fluorescence 635/667, stem cell growth factor project, primary screen (AID 1071).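 Further: score merges 667 nm spot intensity and signal to noise from triplicate slides.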 Conditions: higher = more signal.
For experiment [5], the target named is Neurogenic locus notch homolog protein 2 (Homo sapiens) (UniProt Q04721). The experiment can be described thus: small molecules binding Notch2 protein – biochemical, small-molecule microarray, 635 nm fluorescence, stem cell growth factors, primary screen (AID 1073). The following applies: higher = more signal.
Experiment [6] concerns the target Pro-neuregulin-1, membrane-bound isoform (Homo sapiens) (UniProt Q02297). Nature of the experiment: small molecules binding neuregulin-1 protein – biochemical, small-molecule microarray, fluorescence 635/667, psychiatric disease protein project, primary screen (AID 1075).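 Further: score combines 667 nm spot fluorescence with signal to noise.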 Conditions: NRG1 binding, 635 nm fluorescence, higher = more signal.
Experiment [7] concerns Neuregulin-1 EGF-like domain. The experiment can be described thus: small molecules binding NRG1 EGF domain – biochemical, small-molecule microarray, 635 nm fluorescence, primary screen (AID 1081).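 Further: binding of the protein to compounds printed on small-molecule microarray slides.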 Conditions: higher = more signal.
Experiment [8] in a line: FRG1 expression reporter modulators in myotubes – cell-based, C2C12 myotubes, firefly/Renilla luciferase, luminescence, FRG1 inhibition for FSHD, primary screen (AID 1084). The following applies: FRG1 promoter luciferase, higher = more signal, called active from +8 up or from −8 down.
Experiment [9] in a line: small molecules captured by biotinylated probe aFST – biochemical, small-molecule microarray, fluorescence 635/667, stem cell growth factor project, primary screen (AID 1086).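 Further: score merges 667 nm fluorescence with signal-to-noise of each printed compound spot.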 The following applies: higher = more signal.
Experiment [10] in a line: binders of probe aHhip on microarray, primary screen, stem cell growth factor project, biochemical, small-molecule microarray, fluorescence 635/667 (AID 1087).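 Further: score merges spot fluorescence at 667nm with spot signal to noise ratio.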 The following applies: higher = more signal.
Experiment [11] deals with PRMT1 (protein arginine N-methyltransferase 1). The experiment can be described thus: small molecules binding arginine methyltransferase PRMT1 – biochemical, small-molecule microarray, 635 nm fluorescence, primary screen (AID 1088).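 Further: binding of Prmt1 protein to compounds spotted on small-molecule microarray slides.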 The following applies: higher = more signal.
The nature of experiment [12]: growth effects on S. cerevisiae YJM789 – YJM789 clinical isolate, OD600, 24 h, basal, primary screen (AID 1089).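 Further: growth of clinical yeast isolate S. cerevisiae YJM 789 seeded 1000 cells per well; test concentration not given here.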 Conditions: higher = more signal, called active from +8 up or from −8 down.
Experiment [13] is described as follows: S. pombe growth modifiers, basal conditions – strain 972, OD600, 24 h, no modulator, primary screen (AID 1090).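 Further: basal condition with compound alone and no growth modifier present; test concentration not given here.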 The following applies: S. pombe 972 growth, higher = more signal, called active from +8 up or from −8 down.
The nature of experiment [14]: budding yeast growth modifiers under rapamycin – strain BY4716, OD600, 96 h, primary screen (AID 1091). Further: test concentration not given here. The following applies: S. cerevisiae BY4716 + rapamycin, higher = more signal, called active from +8 up or from −8 down.
The target of experiment [15] is Torsin-1A-interacting protein 2 (Homo sapiens) (UniProt Q8NFQ8). Nature of the experiment: small molecules binding lysate-expressed LULL1 – cell lysate, human LULL1 lysate, 635/667 nm fluorescence, primary screen (AID 1092).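 Further: probe is lysate of COS7 cells overexpressing human LULL1; score merges per-feature 667 nm fluorescence with signal-to-noise.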 Conditions: small-molecule microarray, hLULL1 lysate binding, 635 nm fluorescence; higher = more signal.
A short description of experiment [16]: optical density change of DRC41 E. coli – strain DRC41, OD650, 24 h, E. coli filamentation project, primary screen (AID 1093).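 Further: MC1000 strain lacking acrAB efflux and sulA so SOS filamentation is blocked; test concentration not given here.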 The following applies: E. coli DRC41 growth, higher = more signal, called active from +8 up or from −8 down.
Experiment [17] in a line: probe aLefty2 binding to arrayed compounds – biochemical, biotinylated probe, 635/667 nm fluorescence, primary screen (AID 1094).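 Further: score merges spot fluorescence near 667 nm with spot signal-to-noise ratio.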 The following applies: small-molecule microarray, higher = more signal.
Experiment [18] deals with Noggin (protein binding on small-molecule microarray). Nature of the experiment: small molecules binding Noggin protein – biochemical, 635/667 nm fluorescence, primary screen (AID 1095).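 Further: score merges 667 nm feature fluorescence with signal to noise over triplicate slides.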 Conditions: 635 nm fluorescence, higher = more signal.
Experiment [19] addresses Neurogenic locus notch homolog protein 3 (Homo sapiens) (UniProt Q9UM47). Nature of the experiment: small molecules binding NOTCH3 protein – biochemical, 635/667 nm fluorescence, primary screen (AID 1096). The following applies: small-molecule microarray, 635 nm fluorescence, higher = more signal.
Experiment [20] is described as follows: probe aEGFR binding to arrayed compounds – biochemical, biotinylated probe, 635/667 nm fluorescence, primary screen (AID 1097).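 Further: probe is a biotinylated anti-EGFR antibody binding compounds printed on slides; score combines fluorescence near 667 nm and signal to noise of each spot.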 Conditions: small-molecule microarray, higher = more signal.

The source made the active and inactive calls.

Sequence of Neurogenic locus notch homolog protein 3 (Homo sapiens) (Q9UM47 whole entry, looked up): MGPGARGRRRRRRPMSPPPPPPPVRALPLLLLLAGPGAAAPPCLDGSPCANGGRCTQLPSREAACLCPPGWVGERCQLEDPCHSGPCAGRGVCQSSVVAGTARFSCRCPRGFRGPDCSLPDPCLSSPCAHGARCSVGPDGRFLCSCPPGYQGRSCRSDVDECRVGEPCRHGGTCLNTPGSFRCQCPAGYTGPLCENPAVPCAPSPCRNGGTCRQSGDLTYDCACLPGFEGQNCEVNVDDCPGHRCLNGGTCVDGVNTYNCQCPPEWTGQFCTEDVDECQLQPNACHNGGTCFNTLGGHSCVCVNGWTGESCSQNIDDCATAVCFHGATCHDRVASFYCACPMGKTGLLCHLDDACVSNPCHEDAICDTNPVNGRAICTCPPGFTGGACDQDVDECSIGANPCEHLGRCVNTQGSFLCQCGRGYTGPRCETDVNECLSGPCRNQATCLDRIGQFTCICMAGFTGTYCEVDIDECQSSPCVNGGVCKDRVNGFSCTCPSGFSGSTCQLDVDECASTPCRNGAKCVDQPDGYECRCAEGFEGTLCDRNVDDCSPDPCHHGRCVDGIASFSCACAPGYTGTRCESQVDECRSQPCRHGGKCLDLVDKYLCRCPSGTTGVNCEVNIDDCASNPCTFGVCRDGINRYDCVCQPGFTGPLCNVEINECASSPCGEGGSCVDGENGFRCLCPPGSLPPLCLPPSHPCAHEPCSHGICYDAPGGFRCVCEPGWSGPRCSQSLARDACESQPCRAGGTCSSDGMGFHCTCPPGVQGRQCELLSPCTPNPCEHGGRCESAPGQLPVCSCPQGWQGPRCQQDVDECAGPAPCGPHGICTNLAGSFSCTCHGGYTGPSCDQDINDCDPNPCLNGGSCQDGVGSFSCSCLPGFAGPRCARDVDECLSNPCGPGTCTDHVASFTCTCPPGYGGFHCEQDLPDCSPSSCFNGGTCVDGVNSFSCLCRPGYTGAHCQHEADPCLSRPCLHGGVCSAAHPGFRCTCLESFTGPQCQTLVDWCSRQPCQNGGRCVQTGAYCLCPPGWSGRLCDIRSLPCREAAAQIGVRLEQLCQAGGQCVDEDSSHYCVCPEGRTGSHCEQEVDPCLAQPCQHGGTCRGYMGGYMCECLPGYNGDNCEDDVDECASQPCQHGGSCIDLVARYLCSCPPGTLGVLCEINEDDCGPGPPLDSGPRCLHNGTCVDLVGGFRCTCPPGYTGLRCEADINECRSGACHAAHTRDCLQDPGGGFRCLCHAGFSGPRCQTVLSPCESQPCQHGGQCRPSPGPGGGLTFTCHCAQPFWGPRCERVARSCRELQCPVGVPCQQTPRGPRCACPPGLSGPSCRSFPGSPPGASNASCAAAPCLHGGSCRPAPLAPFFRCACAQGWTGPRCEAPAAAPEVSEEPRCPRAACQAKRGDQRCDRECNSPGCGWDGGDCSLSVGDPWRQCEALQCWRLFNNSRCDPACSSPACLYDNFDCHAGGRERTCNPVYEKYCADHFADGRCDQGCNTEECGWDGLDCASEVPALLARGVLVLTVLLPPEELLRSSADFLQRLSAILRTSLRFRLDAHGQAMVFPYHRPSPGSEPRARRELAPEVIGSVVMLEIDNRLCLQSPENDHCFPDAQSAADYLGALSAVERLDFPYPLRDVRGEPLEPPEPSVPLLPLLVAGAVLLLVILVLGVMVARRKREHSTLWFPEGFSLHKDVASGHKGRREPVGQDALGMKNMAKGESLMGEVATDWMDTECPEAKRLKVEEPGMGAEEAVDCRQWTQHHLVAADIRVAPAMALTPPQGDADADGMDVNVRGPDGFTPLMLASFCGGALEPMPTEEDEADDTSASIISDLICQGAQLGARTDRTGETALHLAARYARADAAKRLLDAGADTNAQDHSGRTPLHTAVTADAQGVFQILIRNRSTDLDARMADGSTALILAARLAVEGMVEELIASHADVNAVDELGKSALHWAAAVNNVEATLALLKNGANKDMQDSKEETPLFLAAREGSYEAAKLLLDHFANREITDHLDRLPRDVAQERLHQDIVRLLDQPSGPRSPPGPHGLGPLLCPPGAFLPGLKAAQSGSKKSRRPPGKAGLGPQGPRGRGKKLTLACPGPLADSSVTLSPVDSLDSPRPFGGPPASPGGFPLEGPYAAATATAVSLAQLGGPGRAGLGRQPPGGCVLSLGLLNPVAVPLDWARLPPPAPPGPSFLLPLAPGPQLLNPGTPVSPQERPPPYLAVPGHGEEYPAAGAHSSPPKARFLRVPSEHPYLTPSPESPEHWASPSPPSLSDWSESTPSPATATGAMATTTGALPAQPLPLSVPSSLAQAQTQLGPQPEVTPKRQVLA
Sequence of Neurogenic locus notch homolog protein 2 (Homo sapiens) (Q04721 whole entry, looked up, canonical isoform): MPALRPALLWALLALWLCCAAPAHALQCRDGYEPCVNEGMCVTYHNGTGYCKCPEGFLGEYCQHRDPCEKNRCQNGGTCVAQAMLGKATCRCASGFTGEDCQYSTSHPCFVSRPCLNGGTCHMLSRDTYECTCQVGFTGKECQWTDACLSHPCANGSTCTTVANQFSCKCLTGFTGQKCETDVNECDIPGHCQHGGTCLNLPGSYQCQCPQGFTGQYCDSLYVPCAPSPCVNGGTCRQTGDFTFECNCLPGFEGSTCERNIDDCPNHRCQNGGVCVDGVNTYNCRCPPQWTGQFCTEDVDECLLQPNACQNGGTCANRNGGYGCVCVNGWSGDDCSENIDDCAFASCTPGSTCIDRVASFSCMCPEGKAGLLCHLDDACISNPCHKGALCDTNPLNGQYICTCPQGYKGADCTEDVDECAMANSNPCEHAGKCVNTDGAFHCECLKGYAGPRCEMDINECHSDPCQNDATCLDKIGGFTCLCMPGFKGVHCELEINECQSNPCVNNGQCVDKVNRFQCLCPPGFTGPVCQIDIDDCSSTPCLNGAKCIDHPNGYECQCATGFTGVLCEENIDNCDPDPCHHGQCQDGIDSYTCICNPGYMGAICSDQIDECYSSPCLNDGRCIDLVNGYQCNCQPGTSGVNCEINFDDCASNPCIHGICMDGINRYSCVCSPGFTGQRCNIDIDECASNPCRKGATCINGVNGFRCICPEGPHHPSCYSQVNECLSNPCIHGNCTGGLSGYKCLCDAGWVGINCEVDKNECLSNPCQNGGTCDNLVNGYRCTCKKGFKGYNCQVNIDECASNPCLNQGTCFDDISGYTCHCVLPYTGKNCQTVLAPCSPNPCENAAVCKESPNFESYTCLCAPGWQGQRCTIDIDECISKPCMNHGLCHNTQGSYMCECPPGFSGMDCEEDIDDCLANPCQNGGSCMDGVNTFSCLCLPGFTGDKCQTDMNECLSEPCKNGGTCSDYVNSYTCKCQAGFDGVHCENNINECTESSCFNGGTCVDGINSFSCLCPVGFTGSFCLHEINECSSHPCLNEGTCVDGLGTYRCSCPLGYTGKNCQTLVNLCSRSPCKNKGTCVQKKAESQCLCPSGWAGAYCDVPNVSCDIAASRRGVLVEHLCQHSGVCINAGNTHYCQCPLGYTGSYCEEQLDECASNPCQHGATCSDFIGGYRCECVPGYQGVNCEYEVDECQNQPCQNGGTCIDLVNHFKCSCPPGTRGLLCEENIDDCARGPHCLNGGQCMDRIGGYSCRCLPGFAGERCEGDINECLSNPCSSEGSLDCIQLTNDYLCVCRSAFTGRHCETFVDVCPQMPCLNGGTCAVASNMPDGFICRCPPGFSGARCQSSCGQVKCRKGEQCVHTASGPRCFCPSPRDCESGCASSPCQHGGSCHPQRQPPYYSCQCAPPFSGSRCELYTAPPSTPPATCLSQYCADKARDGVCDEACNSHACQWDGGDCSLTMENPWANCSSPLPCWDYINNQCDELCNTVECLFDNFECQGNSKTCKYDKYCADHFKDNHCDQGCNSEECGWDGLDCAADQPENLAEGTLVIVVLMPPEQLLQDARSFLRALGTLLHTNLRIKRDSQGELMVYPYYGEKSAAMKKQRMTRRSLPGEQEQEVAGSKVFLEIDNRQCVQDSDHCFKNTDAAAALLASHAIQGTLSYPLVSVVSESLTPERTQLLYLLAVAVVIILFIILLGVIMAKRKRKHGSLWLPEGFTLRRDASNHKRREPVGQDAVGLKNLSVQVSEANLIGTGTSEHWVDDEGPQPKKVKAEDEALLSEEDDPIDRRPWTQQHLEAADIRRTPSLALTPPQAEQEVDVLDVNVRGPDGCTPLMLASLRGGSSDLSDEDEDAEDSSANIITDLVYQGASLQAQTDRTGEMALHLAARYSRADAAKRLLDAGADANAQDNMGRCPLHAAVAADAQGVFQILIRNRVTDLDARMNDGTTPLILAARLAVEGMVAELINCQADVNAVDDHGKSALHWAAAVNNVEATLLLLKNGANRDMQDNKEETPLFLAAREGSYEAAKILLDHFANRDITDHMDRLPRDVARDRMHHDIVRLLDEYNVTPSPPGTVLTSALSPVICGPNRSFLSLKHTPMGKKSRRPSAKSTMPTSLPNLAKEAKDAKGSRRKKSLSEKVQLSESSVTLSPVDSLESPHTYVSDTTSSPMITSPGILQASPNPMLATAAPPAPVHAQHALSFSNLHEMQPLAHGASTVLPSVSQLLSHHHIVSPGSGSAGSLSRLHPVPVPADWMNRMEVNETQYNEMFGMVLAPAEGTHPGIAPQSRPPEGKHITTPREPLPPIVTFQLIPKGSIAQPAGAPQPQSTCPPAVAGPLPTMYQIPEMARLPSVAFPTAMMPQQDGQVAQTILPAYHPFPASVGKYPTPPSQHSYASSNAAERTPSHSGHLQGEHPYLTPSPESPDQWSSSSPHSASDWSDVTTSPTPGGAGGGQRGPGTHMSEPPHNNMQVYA

On to `CC(C)NC(=O)[C@@H]1c2ccccc2C(=O)N(C(C)C)[C@H]1c1ccc(CO)cc1`, for which the composite z-score is 0.473 in experiment [1]; 0.0121 in [2]; -0.0064 in experiment [3]; -0.057 in experiment [4]; -0.78 in [5]; 0.853 in [6]. Moreover, the composite z-score in experiment [7] is 1.47; in experiment [9], -0.868; in [10], -0.236; in [11], 1.44; in experiment [15], 2.99; in [17], -0.0478. Further, the composite z-score in experiment [18] is -1.94; in experiment [19], -0.715; in [20], -0.44. Moreover, the z-score was 0.229 (inactive) in experiment [8]; 0.549 (inactive) in experiment [12]; 0.458 (inactive) in [13]; 0.386 (inactive) in [14]; 1.36 (inactive) in experiment [16].
With `COc1ccc(-c2cc3c(c(Cc4ccccc4)n2)[Si](C(C)C)(C(C)C)OC3)cn1`, the composite z-score was -0.305 in experiment [1]; 0.28 in [2]; -0.0668 in [3]; 0.0198 in experiment [4]; 0.0333 in [5]; -0.53 in experiment [6]. Also, the composite z-score in experiment [7] was -0.723; in experiment [9], 0.29; in experiment [10] it was -0.236; in [11], -0.738; in [15] it was -0.655; in [17], -0.115. Besides, the composite z-score in experiment [18] is -0.154; in [19], -0.459; in experiment [20], -0.16. For the same molecule, the z-score in experiment [8] is -1.27 (inactive); in [12] it was 1.64 (inactive); in [13], -0.27 (inactive); in experiment [14], 1.41 (inactive); in experiment [16], -1.41 (inactive).
On to `C=CCOC(=O)[C@H]1[C@@H]2C(=O)O[C@@H](c3ccccc3)[C@@H](c3ccccc3)N2[C@@H](c2ccc(OCCOC(=O)[C@@H]3C[C@@H]4C(=O)N5CCC[C@H]5C(=O)N4[C@@H]3c3cccc(OCCO)c3)cc2)[C@]12C(=O)Nc1ccc(I)cc12`, for which the composite z-score in experiment [1] was -0.34; in experiment [2] it was 1.19; in experiment [3] it was -0.104; in experiment [4], 0.397; in [5] it was 0.373; in experiment [6], 1.05. Also, the composite z-score in experiment [7] is 1.31; in [9], 0.447; in [10], -0.12; in [11] it was 1.56; in experiment [15], 2.09; in experiment [17], -0.117. Besides, the composite z-score in [18] was 1.86; in experiment [19] it was 1.08; in [20] it was 0.0032. Also, the z-score in experiment [8] is 0.984 (inactive); in [12] it was 0.151 (inactive); in [13], 1.04 (inactive); in [14] it was 2.23 (inactive); in experiment [16] it was -0.443 (inactive).
For `COCCOC(=O)N1C(=O)[C@@]2(c3cc(C#CC4(O)CCCCCC4)ccc31)[C@H](c1ccccc1OCCO)N1[C@H](c3ccccc3)[C@H](c3ccccc3)OC(=O)[C@H]1[C@@H]2C(=O)N1CCc2cc(OC)c(OC)cc2C1`, the composite z-score is -0.207 in [1]; 0.788 in experiment [2]; -0.0685 in experiment [3]; 0.542 in [4]; 1.03 in [5]; 1.6 in [6]. Also, the composite z-score was 1.19 in experiment [7]; 0.223 in experiment [9]; 0.177 in experiment [10]; 1.55 in experiment [11]; 2.96 in experiment [15]; -0.0903 in experiment [17]. Moreover, the composite z-score was found to be 1.24 in experiment [18], 1.05 in experiment [19] and 0.0092 in [20]. For the same molecule, the z-score in [8] was -0.658 (inactive); in experiment [12], 2.46 (inactive); in [13], 2.71 (inactive); in [14], 5.86 (inactive); in experiment [16], 0.339 (inactive).
In the case of `NC(=O)[C@@]1(Cc2ccccc2)N=C(c2ccc(OCCCO)cc2)O[C@H]1c1ccccc1`, the composite z-score in [1] was 0.264; in [2], -0.154; in [3], -0.0891; in [4], 0.501; in [5], 1.08; in experiment [6], 1.45. Moreover, the composite z-score in experiment [7] was 0.994; in experiment [9], 0.182; in experiment [10], -0.189; in [11], 0.439; in experiment [15], 2.41; in experiment [17], 0.0694. Also, the composite z-score in experiment [18] was 0.0537; in [19] it was -0.0043; in experiment [20], -0.0996. The z-score is -2.16 (inactive) in [8]; 3.21 (inactive) in experiment [12]; 1.04 (inactive) in [13]; -0.0393 (inactive) in experiment [14]; 1.95 (inactive) in [16].

The values are drawn from PubChem BioAssay.
